Results: PubChem BioAssay (NCATS)
Inconclusive results are not listed. The source made the active and inactive calls. Calls come from the whole dose curve; as a rule, active = well fitted curve in the direction sought with a large enough effect; inconclusive = small, poorly fitted or top-dose-only effect, or another doubt; inactive = no such curve, though single readings can be large; an effect the other way counts as inactive or inconclusive.

What was measured:
C33A = assay: Primary qHTS to identify gynecologic anti-cancer compounds using libraries of approved drugs and bioactive compounds (AID 1345084); settings: Gynecologic cancer cell panel viability, ATPlite luminescence, 48 h; series mostly up to 57.5 µM; note: % is set by controls: 0 for no effect and ±100 for the full control effect; nearly all actives have a fitted effect of over 55% in size
Method in brief: (§1)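 Five-point cytotoxicity, 48 h drug exposure at 37 C, 5% CO2, on cells seeded 16 h beforehand. ATP content read by ATPlite luminescence.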

CAOV3 = assay: as above; settings: Gynecologic cancer cell panel viability, ATPlite luminescence, 48 h; series mostly up to 57.5 µM
Method in brief: as §1

CASKI = assay: as above; settings: Gynecologic cancer cell panel viability, ATPlite luminescence, 48 h; series mostly up to 57.5 µM
Method in brief: as §1

Es-2 = assay: as above; settings: Gynecologic cancer cell panel viability, ATPlite luminescence, 48 h; series mostly up to 57.5 µM
Method in brief: as §1

HeLa = assay: as above; settings: Gynecologic cancer cell panel viability, ATPlite luminescence, 48 h; series mostly up to 57.5 µM
Method in brief: as §1

Hek293T = assay: as above; settings: Gynecologic cancer cell panel viability, ATPlite luminescence, 48 h, control line for the selectivity index; series mostly up to 57.5 µM
Method in brief: as §1

JEG-3 = assay: as above; settings: Gynecologic cancer cell panel viability, ATPlite luminescence, 48 h; series mostly up to 57.5 µM
Method in brief: as §1

NIH3T3 = assay: qHTS assay to identify novel small-molecules to repurpose for Merkel cell carcinoma treatment (AID 1296009); settings: MCC and control cell lines, CellTiter-Glo viability, 72 h; at 44.8 µM (top of the series) unless noted; note: nearly all actives have a fitted effect of over 60% in size
Method in brief: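 72 hr, 37 degree celsius; NPC 8-pt / MIPE 11-pt dose response; compound pinned in DMSO; CellTiter-Glo, 10 min RT, luminescence; normalized to no-cell and DMSO controls.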

CC1(C)CC[C@]2(C(=O)O[C@@H]3O[C@H](CO)[C@@H](O)[C@H](O)[C@H]3O)CC[C@]3(C)C(=CCC4[C@@]5(C)C[C@@H](O)[C@H](O)C(CO)(CO)C5CC[C@]43C)C2[C@@H]1O (stereo partly drawn)
inactive: Potency (C33A) | Potency (CAOV3) | Potency (CASKI) | Potency (Es-2) | Potency (HeLa) | Potency (Hek293T) | Potency (JEG-3)

C[C@]12CCC(=O)C=C1[C@@H](O)C[C@@H]1[C@@H]2[C@@H](O)C[C@@]2(C)[C@H]1CC[C@]2(O)C(=O)CO
inactive: outcome (NIH3T3) | Potency (C33A) | Potency (CASKI) | Potency (Es-2) | Potency (HeLa) | Potency (Hek293T) | Potency (JEG-3)

CC(C)(C)c1cc(CN2CCN(CC(O)c3ccc(Cl)cc3)CC2)cc(C(C)(C)C)c1O (stereo not drawn)
inactive: outcome (NIH3T3) | Potency (C33A) | Potency (Es-2) | Potency (HeLa) | Potency (Hek293T) | Potency (JEG-3)

CNC(=O)COC(=O)NCCC1CCN(c2cccc(C)n2)CC1
inactive: Potency (C33A) | Potency (CAOV3) | Potency (CASKI) | Potency (Es-2) | Potency (HeLa) | Potency (Hek293T) | Potency (JEG-3)

CC(=O)N[C@H]1[C@H](O[C@H]2CC[C@@]3(C)C(CC[C@]4(C)C3CC=C3C5CC(C)(C)CC[C@]5(C(=O)O)[C@H](O[C@@H]5O[C@H](CO)[C@@H](O)[C@H](O)[C@H]5O)C[C@]34C)C2(C)C)O[C@H](CO[C@@H]2OC[C@H](O)[C@H](O)[C@H]2O[C@@H]2OC[C@@H](O)[C@H](O)[C@H]2O)[C@@H](O)[C@@H]1O (stereo partly drawn)
inactive: activity change, negative = cytotoxicity (C33A) -4.04% [at 11.6 µM] | activity change, negative = cytotoxicity (CAOV3) 4.01% [at 11.6 µM] | activity change, negative = cytotoxicity (CASKI) -4.68% [at 11.6 µM] | activity change, negative = cytotoxicity (Es-2) -1.11% [at 11.6 µM] | activity change, negative = cytotoxicity (HeLa) 15.9% [at 11.6 µM] | activity change, negative = cytotoxicity (Hek293T) -2.94% [at 11.6 µM] | activity change, negative = cytotoxicity (JEG-3) -2.88% [at 11.6 µM]

CC1=C2C(=O)O[C@@H](c3ccoc3)[C@]2(C)CCC1
inactive: Potency (C33A) | Potency (CAOV3) | Potency (CASKI) | Potency (Es-2) | Potency (HeLa) | Potency (Hek293T) | Potency (JEG-3)

CC(C)CC(=O)O[C@@H]1OC=C(CO[C@@H]2O[C@H](CO[C@@H]3O[C@H](CO)[C@@H](O)[C@H](O)[C@H]3O)[C@@H](O)[C@H](O)[C@H]2O)[C@H]2C[C@H](O)[C@@H](CO)[C@@H]12
inactive: Potency (C33A) | Potency (CAOV3) | Potency (CASKI) | Potency (Es-2) | Potency (HeLa) | Potency (Hek293T) | Potency (JEG-3)

CC1(C)C[C@H]2C3=CCC4[C@@]5(C)CC[C@H](O[C@H]6O[C@H](C(=O)O)[C@@H](O)[C@H](O)[C@H]6O[C@H]6O[C@H](CO)[C@@H](O)[C@H](O)[C@H]6O[C@@H]6O[C@H](CO)[C@@H](O)[C@H](O)[C@H]6O)[C@](C)(CO)C5CC[C@@]4(C)[C@]3(C)CC[C@@]2(C)[C@H](O[C@@H]2OC[C@H](O)[C@H](OC3O[C@H](CO)[C@@H](O)[C@H](O)[C@H]3O)[C@H]2O)[C@@H]1O (stereo partly drawn)
inactive: activity change, negative = cytotoxicity (C33A) 3.46% [at 6.55 µM] | activity change, negative = cytotoxicity (CAOV3) 18.6% [at 6.55 µM] | activity change, negative = cytotoxicity (CASKI) -2.3% [at 6.55 µM] | activity change, negative = cytotoxicity (Es-2) 0.0485% [at 6.55 µM] | activity change, negative = cytotoxicity (HeLa) 2.32% [at 6.55 µM] | activity change, negative = cytotoxicity (Hek293T) -1.35% [at 6.55 µM] | activity change, negative = cytotoxicity (JEG-3) 2.5% [at 6.55 µM]

O=c1c2cccnc2n(-c2cccc([N+](=O)[O-])c2)c(=O)n1Cc1ccncc1
inactive: Potency (C33A) | Potency (CAOV3) | Potency (CASKI) | Potency (Es-2) | Potency (HeLa) | Potency (Hek293T) | Potency (JEG-3)

C[C@@H]1O[C@@H](O[C@H]2[C@H](O[C@H]3CC[C@@]4(C)C(CC[C@]5(C)C4CC=C4[C@@H]6CC(C)(C)CC[C@]6(C(=O)O)CC[C@]45C)[C@]3(C)CO)OC[C@H](O)[C@@H]2O)[C@H](O)[C@H](O[C@@H]2OC[C@@H](O)[C@H](O)[C@H]2O)[C@H]1O (stereo partly drawn)
inactive: activity change, negative = cytotoxicity (C33A) -12% [at 11.6 µM] | activity change, negative = cytotoxicity (CAOV3) -8% [at 11.6 µM] | activity change, negative = cytotoxicity (CASKI) -1.75% [at 11.6 µM] | activity change, negative = cytotoxicity (Es-2) -1.5% [at 11.6 µM] | activity change, negative = cytotoxicity (HeLa) 14.3% [at 11.6 µM] | activity change, negative = cytotoxicity (Hek293T) -9.01% [at 11.6 µM] | activity change, negative = cytotoxicity (JEG-3) -2.58% [at 11.6 µM]

C=C1CCC2C(C)(CO[C@@H]3O[C@H](CO)[C@@H](O)[C@H](O)[C@H]3O)C(O)CCC2(C)C1C(=O)CC1=CCOC1=O (stereo partly drawn)
inactive: Potency (C33A) | Potency (CAOV3) | Potency (CASKI) | Potency (Es-2) | Potency (HeLa) | Potency (Hek293T) | Potency (JEG-3)

COc1ccc(C)c2sc(NC(=O)c3ccncc3)nc12
inactive: Potency (C33A) | Potency (CAOV3) | Potency (CASKI) | Potency (Es-2) | Potency (HeLa) | Potency (Hek293T) | Potency (JEG-3)

C=C1CC23CCC4[C@@](C)(CCC[C@@]4(C)C(=O)O)C2CCC1C3 (stereo partly drawn)
inactive: Potency (C33A) | Potency (CAOV3) | Potency (CASKI) | Potency (Es-2) | Potency (HeLa) | Potency (Hek293T) | Potency (JEG-3)

C=C1CCC(OC(C)=O)C2(C)CC3(O)OC(=O)C(C)=C3CC12 (stereo not drawn)
inactive: Potency (C33A) | Potency (CAOV3) | Potency (CASKI) | Potency (Es-2) | Potency (HeLa) | Potency (Hek293T) | Potency (JEG-3)

CC(=O)[C@@H]1CC[C@]2(C(=O)O)CC[C@]3(C)C(CCC4[C@@]5(C)CC[C@H](O)C(C)(C)C5CC[C@]43C)C12 (stereo partly drawn)
inactive: Potency (C33A) | Potency (CAOV3) | Potency (CASKI) | Potency (Es-2) | Potency (HeLa) | Potency (Hek293T) | Potency (JEG-3)

COC1=Cc2c(nc3n(c2=O)C(C)C(=O)NC3(O)C(C)C)OC=C1 (stereo not drawn)
inactive: Potency (C33A) | Potency (CAOV3) | Potency (CASKI) | Potency (Es-2) | Potency (HeLa) | Potency (Hek293T) | Potency (JEG-3)

C[C@H]1CN(C[C@H](Cc2ccccc2)C(=O)NCC(=O)O)CC[C@@]1(C)c1cccc(O)c1
inactive: Potency (C33A) | Potency (CAOV3) | Potency (CASKI) | Potency (Es-2) | Potency (HeLa) | Potency (Hek293T) | Potency (JEG-3)
